Measurements reported in PubChem BioAssay AID485347 (National Center for Advancing Translational Sciences (NCATS), 2010).
Hit rate of the full screen: of about 340,000 compounds, about 1,200 (0.35%) were called active.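 How the source made its calls: active means potentiation over 3 SD above the plate norm (cut at about 30% in these data); inactive means the rest.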 What follows is part of a selection rich in actives, with near analogues and random picks from the rest.

Target: D(2) dopamine receptor (Homo sapiens) (UniProt P14416)
Assay: HTS Assay for Positive Allosteric Modulators of the Human D2 Dopamine Receptor: Primary Screen for Potentiators; further: 0% is about no effect
Settings: HEK293 T-REx D2, calcium flux, EC20 dopamine potentiation; at 10 µM; active compounds read high
Text: NIH Chemical Genomics Center [NCGC] NIH Molecular Libraries Probe Centers Network [MLPCN] MLPCN Grant: NS064831-01 Assay Submitter (PI): David Sibley Dopamine receptors (DARs) are involved in the etiology and/or therapy of a number of neuropsychiatric and endocrine disorders. For instance, all receptor-based antiparkinsonian drugs work via stimulating the D2 DAR subtype whereas all FDA-approved antipsychotic agents are antagonists of this receptor. […] There are three different types of allosteric modulators that we are seeking, two of which will stimulate or augment receptor signaling, allosteric agonists and potentiators, while the third, allosteric antagonists, will attenuate receptor signaling. The present primary screening assay measures compound potentiation of an EC20 dopamine response by tracking calcium flux in a […], inducible Hek293 Trex D2 cell line.
Freshly passaged cells are plated in 1536 well black, clear bottom plates at a density of 4000 cells/well in 3 ul of complete media containing 1x tetracycline inducer. After an overnight incubation at 30 C in 5% CO2, cells are loaded with 2 ul of the no wash Calcium Assay Kit (ABD Bioquest) and incubated at room temperature for 30 to 90 minutes. A 10 cycle (1 second/cycle) baseline measurement is taken and then the FDSS online 1536 pintool delivers 23 nl of compound library (as well as dopamine controls) to the plate. The plate is measured for kinetically at 1 cycle/sec for 180 seconds and is considered to be the agonist portion of the assay (eg, compounds which activate a positive calcium response during this portion are flagged as potential agonists). Following the 180 second read, 1 ul of an EC20 of dopamine is delivered by an onboard pipette head. Measurements are taken kinetically for an additional 180 seconds.

Chain of D(2) dopamine receptor (Homo sapiens) (P14416 whole entry, looked up): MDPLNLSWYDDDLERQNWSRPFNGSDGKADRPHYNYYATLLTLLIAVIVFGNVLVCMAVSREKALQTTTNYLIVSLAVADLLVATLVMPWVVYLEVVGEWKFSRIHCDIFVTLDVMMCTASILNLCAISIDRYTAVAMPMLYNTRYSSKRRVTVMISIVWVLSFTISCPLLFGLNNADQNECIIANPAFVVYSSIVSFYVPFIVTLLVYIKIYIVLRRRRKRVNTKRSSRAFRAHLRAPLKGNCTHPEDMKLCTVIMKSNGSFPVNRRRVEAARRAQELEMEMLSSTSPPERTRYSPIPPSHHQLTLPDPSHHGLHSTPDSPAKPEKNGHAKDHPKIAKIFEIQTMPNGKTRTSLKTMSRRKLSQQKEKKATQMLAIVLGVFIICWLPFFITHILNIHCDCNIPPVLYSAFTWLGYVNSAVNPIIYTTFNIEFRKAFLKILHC

potentiation, inactive:
CCOC(=O)CN1CCC(c2ccccc2)CC1 -9.51%
COc1cccc(CNC(=O)c2ccc3c(Cl)c4c(nc3c2)CCCC4)c1 -3.62%
CCN1CCN(C(c2ccc(C)cc2)c2c(O)cc(C)n(Cc3ccco3)c2=O)CC1 (stereo not drawn) 6.89%
CCn1c2ccccc2c2cc(CN3CCN(Cc4cccc(Cl)c4)CC3)ccc21 -11.2%
Cc1ccc(C)c(Oc2c(C(F)(F)F)oc3c(CN4CCN(C)CC4)c(O)ccc3c2=O)c1 -2.95%
CCOC(=O)N1CCc2c(sc(NCc3cccc(F)c3)c2C(=O)Nc2ccccc2OCC)C1 -0.26%
Cc1ccccc1-c1nc(SCC(=O)N(C)c2ccccc2)c2c(=O)n(C)c(=O)n(C)c2n1 -12.5%
CCN(CC(=O)Nc1ccccc1OC)C(=O)Cn1cnc2ccccc2c1=O 11.8%
Cc1ccccc1CNC(=O)CCc1cn(Cc2ccccc2C)c2ccccc12 -1.4%
Cc1cccc(OCCCC(=O)Nc2ccc(S(=O)(=O)N3CCCC3)cc2)c1 9.5%
CCn1c(SCC(=O)c2ccc(Cl)s2)nnc1-c1cccs1 5.97%
O=C(Nc1ccc(S(=O)(=O)N2CCCCCC2)cc1)c1c(F)cccc1F 2.54%
O=C(CC1(O)C(=O)N(CN2CCOCC2)c2ccccc21)c1ccccc1 (stereo not drawn) -7.42%
CCn1c2ccccc2c2cc(NC(=O)COc3ccc(C)cc3C)ccc21 -13%
Clc1ccc(CSc2nncn3c2cc2occc23)cc1 0.301%
COc1cccc(C(c2c(O)cc(C)n(Cc3ccco3)c2=O)N2CCN(c3ccccc3)CC2)c1 (stereo not drawn) -2.97%
Cc1ccc(O)c(NC(=O)CCS(=O)(=O)c2nc(-c3ccc4c(c3)OCO4)cc(C(F)(F)F)n2)c1 5.96%
O=C(CCNS(=O)(=O)c1ccccc1)NCCCc1ccccc1 -12.4%
Cc1ccc(C)c(NC(=O)c2ccc3nccnc3c2)c1 10.6%
Cc1cccc(N2CCN(C(=O)CN(C)S(=O)(=O)c3ccc4c(c3)CCC(=O)N4)CC2)c1C -3.34%
CCOc1ccc(CCNC(=O)c2csc3c2CCCCC3)cc1 -0.665%
O=C(NCc1cccc(Cl)c1)C1CCC(=O)N(C2CC2)C1 (stereo not drawn) -9.09%
Cc1ccc(-n2cnc3cc(C(=O)NCCC4=CCCCC4)ccc32)cc1Cl 9.63%
CCOC(=O)c1c(C)[nH]c(C)c1S(=O)(=O)N1CCC(C(=O)Nc2ccc(C)c(Cl)c2)CC1 1.42%
CCCCc1nn2c(=O)cc(COC(=O)c3ccccc3NC(=O)C(C)(C)C)nc2s1 9.21%
Cc1c(NC(=O)CSc2nnnn2-c2ccc(C(=O)O)cc2)c(=O)n(-c2ccccc2)n1C -3.5%
Cn1c(=O)[nH]c(=O)c2c1nc(N1CCN(C(c3ccccc3)c3ccccc3)CC1)n2CCO 3.98%
Cc1ccc(NC(=O)Cc2ccc(NC(=O)N3CCCCc4ccccc43)cc2)cc1 -2.54%
COc1cc(Cl)c(NC(=O)C(NS(=O)(=O)c2cccs2)C(C)C)c(OC)c1 (stereo not drawn) -0.155%
CCc1nn(CC(=O)Nc2cccc(C)c2C)c(=O)c2cc3sccc3n12 8.71%
CN(c1ccc(C(=O)NCCC2=CCCCC2)cc1)S(C)(=O)=O -10.3%
CCc1nn(CC(=O)N2CCN(c3cccc(C(F)(F)F)c3)CC2)c(=O)c2cc3occc3n12 4.66%
CCN(CC)S(=O)(=O)c1ccc2c(c1)N(CC(=O)NCc1ccccc1)C(=O)CS2 -1.87%
Cc1nnc(NCc2ccccc2)c2c1nnn2Cc1ccc(F)cc1 -11.5%
COc1ccc(C(=O)OCC(=O)N2CC(=O)Nc3ccccc32)cc1Br -9.38%
CC(=O)Nc1ccc(S(=O)(=O)Nc2cccc(NC(=O)C(C)(C)C)c2)cc1 0.479%
Cc1cc(F)ccc1NS(=O)(=O)c1ccc(-n2cccn2)cc1 -0.96%
COc1ccc(S(=O)(=O)N2CCC(C(=O)NCc3ccco3)CC2)cc1C 6.74%
Cc1sc(C2C(C#N)=C(N)N(c3cccc(Cl)c3)C3=C2C(=O)CCC3)cc1CN1CCOCC1 (stereo not drawn) -0.593%
Cc1ccc(C2C=C(c3ccc(Cl)cc3)Nc3nc(NC(=O)CCC(=O)O)nn32)cc1 (stereo not drawn) 5.1%
CC(C)(C)NS(=O)(=O)c1ccc(NC(=O)C2CCCO2)cc1 (stereo not drawn) 5.45%
CCOC(=O)c1ccc(NC(=O)CCS(=O)(=O)c2ccc3c(c2)oc(=O)n3C)cc1 -4.33%
Cc1cc(C)nc(SC(C)C(=O)N/N=C/c2cccs2)n1 (stereo not drawn) 12.3%
Cc1ccc(CNC(=O)C2CC(=O)N(C3CCCCCCC3)C2)cc1 (stereo not drawn) 7.03%
Cc1c(Cl)cccc1NC(=O)NCc1ccc(C)n1C 6.36%
Cc1c(Cl)cccc1NC(=O)Nc1ccc(C(=O)N2CCCC2)cc1 -6.53%
COC(=O)c1ccc(OC)c(Cn2c(=O)n(Cc3ccccc3)c(=O)c3c2c2cc(OC)ccc2n3C)c1 -2.94%
CCCCS(=O)(=O)c1oc(-c2cccs2)nc1S(=O)(=O)c1ccccc1 3.55%
Cc1[nH]c2ccccc2c1C(=O)COC(=O)c1c(-c2ccccc2)noc1C 8.38%
CSc1ccc(CCNC(=O)c2ccc3c(c2)nc2n3CCOC2)cc1 8.52%
COc1cccc(C(=O)c2sc3nc(-c4ccccc4)cc(C(F)(F)F)c3c2N)c1 -10.4%
COc1cc(CNC(=O)c2cc3n(n2)CCCN(Cc2cccc(F)c2)C3=O)cc(OC)c1OC 7.44%
Cc1cccc(N2CCN(S(=O)(=O)c3ccc4[nH]c5c(c4c3)CCCCC5)CC2)c1C 2.56%
CCOC(=O)C1CCN(Cc2nnc(-c3cccc(Br)c3)o2)CC1 -5.55%
C[N+](C)(C)CCNC(=O)c1c(O)c2c([nH]c1=O)CCCC2 13.8%
O=C(Nc1nnc(C2CC(=O)N(c3ccc(Cl)cc3)C2)s1)c1ccco1 (stereo not drawn) -13.1%
C=CCN1C(=O)C2(OCCCO2)c2cccc(Cl)c21 9.19%
CC12CCC(C(=O)N(NC(=O)c3ccccc3O)C1=O)C2(C)C (stereo not drawn) 13.8%
CC(C)c1c(C(=O)N/N=C/c2ccc(-c3ccccc3)cc2)nnn1-c1nonc1N 4.04%
O=C1/C(=C/c2cccs2)CCc2ccccc21 1.15%
CN1CCN(C(=O)/C(=C\c2cccs2)NC(=O)c2cccs2)CC1 15.2%
CCc1cc2c(=O)n(-c3ccccc3)c(SCC(=O)O)nc2s1 -3.23%
CCOC(=O)Cc1csc(NC(=O)CSc2ccc(Br)cc2)n1 -0.963%
COc1ccc(Cn2ccnc2SCC(=O)Nc2ccc3c(c2)OCO3)cc1 1.53%
Cn1nnnc1SCCNCc1ccc(Cl)c(Cl)c1 -14.4%
COc1ccccc1NC(=O)C1=C(C)Nc2ncnn2C1c1sccc1C (stereo not drawn) 14.1%
O=C(COC(=O)/C=C/c1ccc(S(=O)(=O)N2CCCCCC2)cc1)NCc1ccccc1Cl -11.9%
CN(C)CCCn1c(-c2ccc(Cl)cc2)csc1=Nc1ccccc1 -16.7%
CN(Cc1ccccc1)S(=O)(=O)c1ccc(F)c(C(=O)Nc2cccc(Cl)c2Cl)c1 -2.84%
COc1ccc(S(=O)(=O)c2cn(C)c3cc(N4CCCCC4)c(F)cc3c2=O)cc1 -4.51%
Cn1c(=O)[nH]c(=O)c2c1nc(NCCc1ccccc1)n2Cc1ccc(F)cc1 -10.3%
CCN(c1ccccc1)S(=O)(=O)c1cc(C(=O)NCc2ccccn2)ccc1C -2.26%
Cc1cc(C)n2nc(SCC(N)=O)nc2n1 16.2%
CC(C)c1ccc(NC(=O)NC2CCCCC2)cc1 4%
CCc1ccc(C2C(C(=O)Nc3ccccc3)=C(C)Nc3c(C(=O)Nc4ccc(C)cc4)cnn32)cc1 (stereo not drawn) 4.34%

potentiation, active:
CN(c1ccc(C(=O)NCc2ccccn2)cc1)S(C)(=O)=O 42.4%
Cc1c(NC(=O)CSc2nnc(-c3cccnc3)n2N)c(=O)n(-c2ccccc2)n1C 73.3%
CC(C)(C)C(=O)CCN1C(=O)C2(OCCO2)c2ccccc21 31.3%
Nc1nc(NCC2CCCO2)nc(Nc2ccccc2F)c1[N+](=O)[O-] (stereo not drawn) 31.9%
NS(=O)(=O)c1cccc(NC(=O)CC23CC4CC(CC(Br)(C4)C2)C3)c1 38.8%
COc1cccc(NC(=O)C2c3cc(OC)c(OC)cc3C(=O)N(C)C2c2cccnc2)c1 (stereo not drawn) 30.1%
O=C(COC(=O)c1ccc(NS(=O)(=O)c2cccs2)cc1O)Nc1ccc(F)cc1 35.7%
Cc1c(NC(=O)Nc2ccccc2Cl)sc(=S)n1C 37%
CCCN(CC(=O)Nc1ccccc1OC)C(=O)CCC(=O)c1ccc(F)cc1 30.4%
CN1C/C(=C/c2cccs2)C(=O)/C(=C\c2cccs2)C1 41.9%
CC(C)CCC(C)NC(=O)c1ccc2nccnc2c1 (stereo not drawn) 36.8%
COc1ccc(C2=NOC(C(=O)NCc3ccco3)C2)cc1OC (stereo not drawn) 32.1%
O=C(COc1ccc(Cl)cc1)N1CCN(c2cccc(C(F)(F)F)c2)CC1 35.5%
COc1ccc(NC(C)=O)cc1NC(=O)CN1CCN(C2c3ccccc3-c3ccccc32)CC1 30.8%
Cc1ccc(-c2cn(S(=O)(=O)c3cccc([N+](=O)[O-])c3)nc2N)cc1 30.3%
O=C(Nc1ccc(S(=O)(=O)N2CCCCC2)cc1)c1cnccn1 30.4%
COc1ccccc1N1CCN(C(=O)c2cc(-c3ccc(Cl)c(Cl)c3)on2)CC1 69.4%
Cc1cccc(OCCC(=O)Nc2cc(S(=O)(=O)N3CCCCC3)ccc2N2CCOCC2)c1 38.1%
